Results as given in paper PMC7862700, “An all-to-all approach to the identification of sequence-specific readers for epigenetic DNA modifications on cytosine”.

Legend:
Assay in all cases: DAPPL (digital affinity profiling via proximity ligation, sequencing); 10 mM Tris-HCl pH 7.5, 50 mM NaCl, 1 mM DTT, 4% glycerol, room temperature, 30 min; GST-TFs on glutathione beads, 16-mer random dsDNA library, 0.1% formaldehyde crosslink after washing; high values mean tight binding
[1] = biological target: T1, FLI1 (Homo sapiens, UniProt Q01543 1-452); details: protein: recombinant; tags: N-terminal GST; dsDNA, one strand shown
T1 sequence: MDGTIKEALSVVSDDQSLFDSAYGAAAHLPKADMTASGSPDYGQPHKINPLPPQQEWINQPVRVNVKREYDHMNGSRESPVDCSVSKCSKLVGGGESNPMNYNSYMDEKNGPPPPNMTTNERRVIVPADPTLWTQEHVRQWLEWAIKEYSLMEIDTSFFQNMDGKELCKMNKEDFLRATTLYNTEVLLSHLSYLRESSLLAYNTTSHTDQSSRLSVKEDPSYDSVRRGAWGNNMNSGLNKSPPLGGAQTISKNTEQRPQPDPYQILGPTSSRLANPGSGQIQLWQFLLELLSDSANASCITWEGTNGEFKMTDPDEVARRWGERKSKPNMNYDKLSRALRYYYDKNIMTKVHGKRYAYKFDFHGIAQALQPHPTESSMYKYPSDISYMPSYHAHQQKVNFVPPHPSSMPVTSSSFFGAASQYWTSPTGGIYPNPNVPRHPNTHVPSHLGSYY
How it was run: (§1)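 Pools were built from human transcription factors expressed in yeast as GST fusions, captured on glutathione beads and DNA-barcoded, along with a tag-only sample. Incubation with 200 nmole of a 16-mer random double-stranded DNA library lasted 30 min at room temperature in Tris/NaCl/DTT/glycerol buffer, and was followed by washing, 0.1% formaldehyde crosslinking, proximity ligation, PCR amplification and Illumina NextSeq500 sequencing. Binding signal is the quotient of each hexamer's read frequency for a factor and its frequency for the tag-only sample.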

[2] = biological target: T2, ELK1 (Homo sapiens, UniProt P19419 1-428); details: protein: recombinant; tags: N-terminal GST; dsDNA, one strand shown
T2 sequence: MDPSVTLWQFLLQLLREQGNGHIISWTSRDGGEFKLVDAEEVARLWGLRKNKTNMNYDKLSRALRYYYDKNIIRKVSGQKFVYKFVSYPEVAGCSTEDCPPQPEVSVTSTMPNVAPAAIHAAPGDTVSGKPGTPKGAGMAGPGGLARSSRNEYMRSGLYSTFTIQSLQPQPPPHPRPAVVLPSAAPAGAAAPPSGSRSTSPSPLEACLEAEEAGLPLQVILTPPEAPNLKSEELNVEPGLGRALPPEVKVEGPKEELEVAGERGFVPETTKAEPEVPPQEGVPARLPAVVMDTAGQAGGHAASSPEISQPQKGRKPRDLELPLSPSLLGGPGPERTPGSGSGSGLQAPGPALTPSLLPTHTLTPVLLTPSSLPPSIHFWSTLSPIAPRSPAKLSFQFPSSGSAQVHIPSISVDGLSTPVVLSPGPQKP
How it was run: as §1

[3] = biological target: T3, GABPA (Homo sapiens, UniProt Q06546 1-454); details: protein: recombinant; tags: N-terminal GST; dsDNA, one strand shown
T3 sequence: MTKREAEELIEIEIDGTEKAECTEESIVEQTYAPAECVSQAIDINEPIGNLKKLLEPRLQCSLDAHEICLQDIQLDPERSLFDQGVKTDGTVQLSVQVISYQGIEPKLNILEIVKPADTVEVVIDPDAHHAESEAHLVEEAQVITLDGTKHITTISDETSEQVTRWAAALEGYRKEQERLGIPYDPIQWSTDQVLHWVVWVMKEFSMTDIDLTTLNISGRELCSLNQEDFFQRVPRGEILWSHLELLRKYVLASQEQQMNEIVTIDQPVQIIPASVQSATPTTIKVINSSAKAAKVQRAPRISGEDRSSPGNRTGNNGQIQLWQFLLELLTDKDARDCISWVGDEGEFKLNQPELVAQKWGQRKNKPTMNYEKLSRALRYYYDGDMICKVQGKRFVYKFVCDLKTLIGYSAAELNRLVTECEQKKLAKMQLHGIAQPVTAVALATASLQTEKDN
How it was run: as §1

[4] = biological target: T4, ERG (Homo sapiens, UniProt P11308 1-479); details: protein: recombinant; tags: N-terminal GST; dsDNA, one strand shown
T4 sequence: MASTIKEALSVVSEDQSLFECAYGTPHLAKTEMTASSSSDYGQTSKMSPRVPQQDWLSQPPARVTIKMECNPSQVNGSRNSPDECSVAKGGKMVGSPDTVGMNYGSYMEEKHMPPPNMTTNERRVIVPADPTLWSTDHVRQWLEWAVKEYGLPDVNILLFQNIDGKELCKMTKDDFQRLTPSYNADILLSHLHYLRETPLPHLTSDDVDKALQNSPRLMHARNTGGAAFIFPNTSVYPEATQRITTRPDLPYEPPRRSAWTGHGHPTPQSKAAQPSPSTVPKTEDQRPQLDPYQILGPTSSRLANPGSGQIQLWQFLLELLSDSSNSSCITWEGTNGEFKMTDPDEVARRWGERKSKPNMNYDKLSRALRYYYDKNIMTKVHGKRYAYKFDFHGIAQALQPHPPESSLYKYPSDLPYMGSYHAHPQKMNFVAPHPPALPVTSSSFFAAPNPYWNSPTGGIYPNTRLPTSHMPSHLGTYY
How it was run: as §1

[5] = biological target: ELF1 (Homo sapiens, UniProt P32519 1-619); details: protein: recombinant; tags: N-terminal GST; dsDNA, one strand shown
Sequence of ELF1 (P32519 whole entry): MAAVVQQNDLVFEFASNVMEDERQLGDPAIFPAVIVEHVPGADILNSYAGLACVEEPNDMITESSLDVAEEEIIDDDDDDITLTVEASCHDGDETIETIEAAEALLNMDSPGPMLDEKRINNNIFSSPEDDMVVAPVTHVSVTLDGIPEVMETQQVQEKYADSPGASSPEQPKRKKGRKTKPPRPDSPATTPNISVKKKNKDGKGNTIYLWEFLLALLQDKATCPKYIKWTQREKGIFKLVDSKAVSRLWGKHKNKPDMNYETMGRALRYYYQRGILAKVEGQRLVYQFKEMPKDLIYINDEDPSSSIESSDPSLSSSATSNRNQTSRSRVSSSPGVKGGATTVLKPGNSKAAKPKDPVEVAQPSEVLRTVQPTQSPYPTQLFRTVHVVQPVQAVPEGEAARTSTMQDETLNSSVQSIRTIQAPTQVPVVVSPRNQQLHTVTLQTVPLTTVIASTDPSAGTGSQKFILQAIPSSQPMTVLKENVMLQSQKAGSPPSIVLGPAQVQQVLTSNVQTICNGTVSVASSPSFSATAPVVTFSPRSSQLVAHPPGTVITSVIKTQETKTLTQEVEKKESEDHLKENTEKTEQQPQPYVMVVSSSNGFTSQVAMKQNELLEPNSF
How it was run: as §1

[6] = biological target: T5, EHF (Homo sapiens, UniProt Q9NZC4 1-300); details: protein: recombinant; tags: N-terminal GST; dsDNA, one strand shown
T5 sequence: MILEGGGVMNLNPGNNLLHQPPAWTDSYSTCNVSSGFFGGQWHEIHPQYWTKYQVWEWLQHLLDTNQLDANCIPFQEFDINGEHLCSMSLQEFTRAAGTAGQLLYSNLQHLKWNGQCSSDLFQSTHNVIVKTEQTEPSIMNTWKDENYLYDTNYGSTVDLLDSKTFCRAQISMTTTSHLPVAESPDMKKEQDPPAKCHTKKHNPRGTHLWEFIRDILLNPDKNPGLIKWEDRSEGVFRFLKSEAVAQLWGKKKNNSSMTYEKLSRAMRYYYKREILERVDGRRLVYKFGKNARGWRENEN
How it was run: as §1

[7] = biological target: SPI1 (Homo sapiens, UniProt P17947 1-270); details: protein: recombinant; tags: N-terminal GST; dsDNA, one strand shown
How it was run: as §1

[8] = biological target: SPIB (Homo sapiens, UniProt Q01892 1-262); details: protein: recombinant; tags: N-terminal GST; dsDNA, one strand shown
Sequence of SPIB (Q01892 whole entry): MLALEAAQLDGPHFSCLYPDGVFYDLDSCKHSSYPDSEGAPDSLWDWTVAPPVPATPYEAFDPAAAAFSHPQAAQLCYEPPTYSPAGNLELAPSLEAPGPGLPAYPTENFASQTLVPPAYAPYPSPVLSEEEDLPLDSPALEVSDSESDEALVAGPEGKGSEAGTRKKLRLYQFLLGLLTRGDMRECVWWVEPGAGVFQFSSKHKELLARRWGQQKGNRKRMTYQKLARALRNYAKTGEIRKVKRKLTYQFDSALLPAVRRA
How it was run: as §1

[9] = biological target: T6, ELK3 (Homo sapiens, UniProt P41970 1-407); details: protein: recombinant; tags: N-terminal GST; dsDNA, one strand shown
T6 sequence: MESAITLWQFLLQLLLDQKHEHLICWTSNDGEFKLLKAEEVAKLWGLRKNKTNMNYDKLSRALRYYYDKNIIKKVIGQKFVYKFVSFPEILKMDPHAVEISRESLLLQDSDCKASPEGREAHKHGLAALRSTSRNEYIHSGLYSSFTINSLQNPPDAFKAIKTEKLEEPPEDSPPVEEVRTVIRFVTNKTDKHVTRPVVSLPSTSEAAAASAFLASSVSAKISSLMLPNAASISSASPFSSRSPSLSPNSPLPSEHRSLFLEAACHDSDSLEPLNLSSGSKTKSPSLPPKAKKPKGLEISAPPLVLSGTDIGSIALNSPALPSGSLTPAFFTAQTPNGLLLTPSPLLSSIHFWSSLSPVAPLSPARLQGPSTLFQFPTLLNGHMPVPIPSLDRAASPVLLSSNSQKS
How it was run: as §1

[10] = biological target: T7, FEV (Homo sapiens, UniProt Q99581 1-238); details: protein: recombinant; tags: N-terminal GST; dsDNA, one strand shown
T7 sequence: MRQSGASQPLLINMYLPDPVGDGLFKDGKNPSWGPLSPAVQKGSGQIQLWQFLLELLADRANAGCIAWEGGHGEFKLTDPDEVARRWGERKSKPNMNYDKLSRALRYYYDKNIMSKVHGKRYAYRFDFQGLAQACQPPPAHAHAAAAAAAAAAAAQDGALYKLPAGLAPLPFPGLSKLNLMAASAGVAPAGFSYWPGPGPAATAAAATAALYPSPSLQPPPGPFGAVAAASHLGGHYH
How it was run: as §1

[11] = biological target: ETV5 (Homo sapiens, UniProt P41161 1-510); details: protein: recombinant; tags: N-terminal GST; dsDNA, one strand shown
Sequence of ETV5 (P41161 whole entry): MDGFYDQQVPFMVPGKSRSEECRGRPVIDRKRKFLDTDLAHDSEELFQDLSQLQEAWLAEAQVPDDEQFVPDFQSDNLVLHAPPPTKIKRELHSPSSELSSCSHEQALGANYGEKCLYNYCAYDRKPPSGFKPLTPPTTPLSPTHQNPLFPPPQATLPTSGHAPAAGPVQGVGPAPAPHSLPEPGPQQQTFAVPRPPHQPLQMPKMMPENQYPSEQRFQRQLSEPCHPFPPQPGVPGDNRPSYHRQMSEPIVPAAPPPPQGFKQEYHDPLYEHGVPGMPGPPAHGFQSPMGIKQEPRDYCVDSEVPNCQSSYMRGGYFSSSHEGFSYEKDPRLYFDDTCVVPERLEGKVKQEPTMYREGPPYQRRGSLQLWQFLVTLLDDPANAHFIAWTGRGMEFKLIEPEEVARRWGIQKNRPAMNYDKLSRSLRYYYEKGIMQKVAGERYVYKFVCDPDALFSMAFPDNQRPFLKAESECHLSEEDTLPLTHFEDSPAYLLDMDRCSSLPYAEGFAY
How it was run: as §1

[12] = biological target: HSF1 (Homo sapiens, UniProt Q00613 1-529); details: protein: recombinant; tags: N-terminal GST; chain copies: 3; dsDNA, one strand shown
Sequence of HSF1 (Q00613 whole entry): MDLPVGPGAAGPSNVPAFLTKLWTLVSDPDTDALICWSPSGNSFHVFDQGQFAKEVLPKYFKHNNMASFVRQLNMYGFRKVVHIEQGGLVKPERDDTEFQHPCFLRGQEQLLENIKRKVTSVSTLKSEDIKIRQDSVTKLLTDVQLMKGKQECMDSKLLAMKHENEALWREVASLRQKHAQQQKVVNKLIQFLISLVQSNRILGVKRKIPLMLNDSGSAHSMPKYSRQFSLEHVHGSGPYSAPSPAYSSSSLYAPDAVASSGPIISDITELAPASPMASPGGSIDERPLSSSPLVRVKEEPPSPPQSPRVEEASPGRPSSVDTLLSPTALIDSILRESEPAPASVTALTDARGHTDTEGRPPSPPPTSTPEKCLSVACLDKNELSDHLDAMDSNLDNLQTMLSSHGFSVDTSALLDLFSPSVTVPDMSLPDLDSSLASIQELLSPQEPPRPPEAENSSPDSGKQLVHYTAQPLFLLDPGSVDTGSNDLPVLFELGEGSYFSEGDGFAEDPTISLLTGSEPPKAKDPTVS
How it was run: as §1

[13] = biological target: T8, SPIC (Homo sapiens, UniProt Q8N5J4 1-248); details: protein: recombinant; tags: N-terminal GST; dsDNA, one strand shown
T8 sequence: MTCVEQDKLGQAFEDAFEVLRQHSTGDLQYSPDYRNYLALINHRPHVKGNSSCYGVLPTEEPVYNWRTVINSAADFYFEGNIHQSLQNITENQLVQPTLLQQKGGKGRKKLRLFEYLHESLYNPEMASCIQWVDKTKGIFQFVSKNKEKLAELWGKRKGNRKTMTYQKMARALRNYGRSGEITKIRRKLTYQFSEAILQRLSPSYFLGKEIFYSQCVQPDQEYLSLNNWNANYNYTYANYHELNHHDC
How it was run: as §1

[14] = biological target: ELF4 (Homo sapiens, UniProt Q99607 1-663); details: protein: recombinant; tags: N-terminal GST; dsDNA, one strand shown
Sequence of ELF4 (Q99607 whole entry): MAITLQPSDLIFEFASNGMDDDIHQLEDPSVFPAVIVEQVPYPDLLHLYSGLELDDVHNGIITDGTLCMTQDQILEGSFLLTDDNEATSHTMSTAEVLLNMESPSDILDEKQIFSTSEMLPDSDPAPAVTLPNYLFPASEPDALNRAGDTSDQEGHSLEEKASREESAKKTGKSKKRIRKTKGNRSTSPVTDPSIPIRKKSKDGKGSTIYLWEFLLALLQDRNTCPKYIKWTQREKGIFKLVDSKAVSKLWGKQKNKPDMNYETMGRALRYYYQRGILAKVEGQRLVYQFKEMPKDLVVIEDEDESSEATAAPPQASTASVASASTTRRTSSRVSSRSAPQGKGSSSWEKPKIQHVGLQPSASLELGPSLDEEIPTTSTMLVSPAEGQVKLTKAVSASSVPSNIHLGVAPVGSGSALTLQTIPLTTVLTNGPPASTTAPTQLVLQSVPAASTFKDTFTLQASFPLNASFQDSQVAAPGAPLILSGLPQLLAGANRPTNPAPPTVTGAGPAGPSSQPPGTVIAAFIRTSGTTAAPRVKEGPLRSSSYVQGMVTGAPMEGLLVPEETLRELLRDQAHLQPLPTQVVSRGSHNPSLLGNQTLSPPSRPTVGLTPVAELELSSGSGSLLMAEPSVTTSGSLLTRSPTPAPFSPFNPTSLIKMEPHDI
How it was run: as §1

[15] = biological target: T9, ELK4 (Homo sapiens, UniProt P28324-2 1-405); details: protein: recombinant; tags: N-terminal GST; dsDNA, one strand shown
T9 sequence: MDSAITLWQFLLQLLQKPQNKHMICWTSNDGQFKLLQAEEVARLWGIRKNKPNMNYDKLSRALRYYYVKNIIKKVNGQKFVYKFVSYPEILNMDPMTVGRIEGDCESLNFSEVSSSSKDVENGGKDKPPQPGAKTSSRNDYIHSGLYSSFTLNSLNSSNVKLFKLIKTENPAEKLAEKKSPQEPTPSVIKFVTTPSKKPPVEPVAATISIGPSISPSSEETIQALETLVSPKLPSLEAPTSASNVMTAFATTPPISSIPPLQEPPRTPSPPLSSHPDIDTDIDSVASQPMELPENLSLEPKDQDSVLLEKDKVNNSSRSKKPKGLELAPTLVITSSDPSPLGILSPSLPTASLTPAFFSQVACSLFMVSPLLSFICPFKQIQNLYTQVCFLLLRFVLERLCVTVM
How it was run: as §1

[16] = biological target: T10, ETV2 (Homo sapiens, UniProt O00321 1-342); details: protein: recombinant; tags: N-terminal GST; dsDNA, one strand shown
T10 sequence: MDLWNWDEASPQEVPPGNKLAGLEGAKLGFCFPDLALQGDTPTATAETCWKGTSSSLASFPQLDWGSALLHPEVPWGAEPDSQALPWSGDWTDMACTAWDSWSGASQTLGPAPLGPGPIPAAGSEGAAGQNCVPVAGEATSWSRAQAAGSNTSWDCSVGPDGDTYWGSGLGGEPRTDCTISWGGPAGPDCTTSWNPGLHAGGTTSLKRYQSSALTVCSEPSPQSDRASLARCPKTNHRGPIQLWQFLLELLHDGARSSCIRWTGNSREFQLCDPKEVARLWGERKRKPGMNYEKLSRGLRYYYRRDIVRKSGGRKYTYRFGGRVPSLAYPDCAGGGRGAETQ
How it was run: as §1

[17] = biological target: T11, ELF3 (Homo sapiens, UniProt P78545 1-371); details: protein: recombinant; tags: N-terminal GST; dsDNA, one strand shown
T11 sequence: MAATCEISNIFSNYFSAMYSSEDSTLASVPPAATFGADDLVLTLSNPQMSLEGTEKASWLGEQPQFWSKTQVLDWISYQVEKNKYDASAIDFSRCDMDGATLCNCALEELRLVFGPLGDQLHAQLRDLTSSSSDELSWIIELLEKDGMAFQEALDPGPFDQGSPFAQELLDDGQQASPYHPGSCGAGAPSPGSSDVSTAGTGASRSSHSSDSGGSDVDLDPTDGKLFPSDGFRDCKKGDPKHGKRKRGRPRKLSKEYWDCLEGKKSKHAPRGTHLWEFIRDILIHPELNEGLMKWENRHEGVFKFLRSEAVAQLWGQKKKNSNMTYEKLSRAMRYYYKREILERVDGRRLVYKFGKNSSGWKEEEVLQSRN
How it was run: as §1

[18] = biological target: CRX (Homo sapiens, UniProt O43186 1-299); details: protein: recombinant; tags: N-terminal GST; dsDNA, one strand shown
Sequence of CRX (O43186 whole entry): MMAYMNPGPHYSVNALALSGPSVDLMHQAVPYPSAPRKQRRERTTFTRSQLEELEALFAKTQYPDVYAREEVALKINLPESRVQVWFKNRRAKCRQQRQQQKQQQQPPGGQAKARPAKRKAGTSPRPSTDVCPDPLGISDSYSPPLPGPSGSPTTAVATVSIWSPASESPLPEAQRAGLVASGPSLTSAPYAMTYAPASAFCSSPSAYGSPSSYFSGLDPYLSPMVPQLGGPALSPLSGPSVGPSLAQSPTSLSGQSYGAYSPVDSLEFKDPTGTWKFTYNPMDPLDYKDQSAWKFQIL
How it was run: as §1

[19] = biological target: ETV1 (Homo sapiens, UniProt P50549 1-477); details: protein: recombinant; tags: N-terminal GST; dsDNA, one strand shown
Sequence of ETV1 (P50549 whole entry): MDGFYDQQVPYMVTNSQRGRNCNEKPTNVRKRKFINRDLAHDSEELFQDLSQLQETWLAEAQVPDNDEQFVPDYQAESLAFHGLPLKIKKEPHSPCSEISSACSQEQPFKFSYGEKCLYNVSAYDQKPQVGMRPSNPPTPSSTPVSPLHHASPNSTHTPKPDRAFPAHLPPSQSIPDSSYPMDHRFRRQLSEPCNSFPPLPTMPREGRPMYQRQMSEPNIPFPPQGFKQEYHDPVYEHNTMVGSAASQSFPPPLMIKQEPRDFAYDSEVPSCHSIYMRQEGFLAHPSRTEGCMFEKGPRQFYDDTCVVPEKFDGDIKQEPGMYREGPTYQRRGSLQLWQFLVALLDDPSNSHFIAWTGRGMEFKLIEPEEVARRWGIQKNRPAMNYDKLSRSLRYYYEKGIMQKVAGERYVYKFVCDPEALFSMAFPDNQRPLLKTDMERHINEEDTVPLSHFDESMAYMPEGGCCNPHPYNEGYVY
How it was run: as §1

ATATTT
binding signal [1]: 1.6 fold enrichment (6-mer frequency, TF over GST control)
binding signal [2]: 1.54 fold enrichment (6-mer frequency, TF over GST control)
binding signal [3]: 1.55 fold enrichment (6-mer frequency, TF over GST control)
binding signal [4]: 1.53 fold enrichment (6-mer frequency, TF over GST control)
binding signal [5]: 1.55 fold enrichment (6-mer frequency, TF over GST control)
binding signal [6]: 1.56 fold enrichment (6-mer frequency, TF over GST control)
binding signal [7]: 1.43 fold enrichment (6-mer frequency, TF over GST control)
binding signal [8]: 1.51 fold enrichment (6-mer frequency, TF over GST control)
binding signal [9]: 1.47 fold enrichment (6-mer frequency, TF over GST control)
binding signal [10]: 1.47 fold enrichment (6-mer frequency, TF over GST control)
binding signal [11]: 1.54 fold enrichment (6-mer frequency, TF over GST control)
binding signal [12]: 1.52 fold enrichment (6-mer frequency, TF over GST control)
binding signal [13]: 1.45 fold enrichment (6-mer frequency, TF over GST control)
binding signal [14]: 1.53 fold enrichment (6-mer frequency, TF over GST control)
binding signal [15]: 1.81 fold enrichment (6-mer frequency, TF over GST control)
binding signal [16]: 1.55 fold enrichment (6-mer frequency, TF over GST control)
binding signal [17]: 1.54 fold enrichment (6-mer frequency, TF over GST control)
binding signal [18]: 1.6 fold enrichment (6-mer frequency, TF over GST control)
binding signal [19]: 1.56 fold enrichment (6-mer frequency, TF over GST control)
